Molecules are shown by their SMILES. Values joined by “and” are separate entries in the source; they are usually repeats but may differ in a detail not shown here. Equal values may be shown once. Results filed as inconclusive are left out. More than one record can exist for a structure, and the calls need not agree. Active and inactive are the calls of the source. Unless noted, the call rests on the fitted dose curve.

Experiment [1] can be described thus: Nuclear factor erythroid 2-related factor 2/antioxidant responsive element (Nrf2/ARE) small molecule agonists: qHTS cell viability counter screen in human keratinocytes (AID 1919968; active means well fitted curve in the direction sought with a large enough effect in the repeat runs; an effect the other way counts as inactive or inconclusive; further: nearly all actives have a fitted effect of over 55% in size; further: potency means the concentration at half of the fitted maximal effect). Summed up:
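Parallel cytotoxicity read: KeratinoSens HaCaT cells, compound treatment 23 h, viability by CellTiter-Fluor fluorescence 1 h post-reagent.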

Experiment [2] in a line: Nuclear factor erythroid 2-related factor 2/antioxidant responsive element (Nrf2/ARE) small molecule agonists: luciferase reporter gene qHTS assay in human keratinocytes (AID 1919969). Further: nearly all actives have a fitted effect of over 35% in size. For orientation: In a reporter assay the amount or activity of a reporter protein is the signal.
For experiment [3], the target named is Gonadotropin-releasing hormone receptor (Homo sapiens) (UniProt P30968). The experiment is described as follows: Human gonadotropin-releasing hormone receptor (GnRHR) small molecule agonists, calcium flux assay in GnRHR-HEK293 cells (AID 1920063). Further: nearly all actives have a fitted effect of over 35% in size. An outline of the steps: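 Calcium flux, agonist mode, human GnRHR stably integrated in HEK293; dye 1 h at 37 C before compound; Ex/Em=480/540 kinetic read, 3 min; 15 concentrations, triplicate.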
(A change in cytosolic calcium serves as a functional read-out for many receptors and channels.)

Experiment [4] addresses KiSS-1 receptor (Homo sapiens) (UniProt Q969F8). As to the kind of experiment: Human kisspeptin (KISS1R) small molecule agonists, calcium flux assay in KISS1R-HEK293 cells (AID 1920064; active means well fitted curve in the direction sought with a large enough effect in the repeat runs; an effect the other way counts as inactive or inconclusive). An outline of the steps: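 Triplicate 15-concentration series were applied to dye-loaded human KISS1R HEK293 cells, and agonist-evoked calcium fluorescence was captured for 3 min.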
Experiment [5] can be described thus: G protein-coupled receptor (GPCR) small molecule agonists, calcium flux assay: HEK293 wild type cell line counter screen (AID 1920065). An outline of the steps:
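Non-specific calcium responders were flagged by adding DMSO-dissolved compounds to dye-loaded cells and reading 480/540 nm fluorescence each second for 3 min; ATP served as positive control.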

The nature of experiment [6]: p53 small molecule agonists, cell-based qHTS assay with human liver microsomes (AID 1963577).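 Further: p53 response element beta-lactamase reporter cells with liver microsomes plus NADPH.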 An outline of the steps: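 Steps: plate p53RE-bla cells, incubate 5 h at 37 C; add compound in DMSO; add microsomes (0.5 mg/mL final) and NADPH (0.5 mg/mL final); incubate 16 h at 37 C; add LiveBLAzer, 2 h RT; read fluorescence.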
Experiment [7] can be described thus: p53 small molecule agonists, cell-based qHTS assay with rat liver microsomes (AID 1963578). Summed up:
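Metabolic activation is supplied by rat liver microsomes with NADPH (each 0.5 mg/mL final). p53RE-bla cells incubate with compound 16 h at 37 C; reporter activity is measured by LiveBLAzer fluorescence.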
(Quantitative high-throughput screening tests each substance at several concentrations.)

Experiment [8] is described as follows: p53 small molecule agonists, cell-based qHTS assay with human liver microsomes: qHTS cell viability counter screen (AID 1963579). Further: nearly all actives have a fitted effect of over 45% in size. Further: potency means the concentration at half of the fitted maximal effect. An outline of the steps:
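After the 460/530 nm beta-lactamase read, CellTiter-Glo was added to the same wells and luminescence measured after 30 min at room temperature, giving viability of p53RE-bla cells treated 16 h with compounds plus microsomes and NADPH.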

Experiment [9] is described as follows: p53 small molecule agonists, cell-based qHTS assay with rat liver microsomes: qHTS cell viability counter screen (AID 1963580). Further: nearly all actives have a fitted effect of over 45% in size. Summed up: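 Rat liver microsome (0.5 mg/mL final) and NADPH (0.5 mg/mL final) co-incubation with compounds for 16 h at 37 C on HCT-116 p53RE-bla cells; cytotoxicity taken from intracellular ATP luminescence.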
A short description of experiment [10]: p53 small molecule agonists, cell-based qHTS assay: qHTS cell viability counter screen (AID 1963581). Further: nearly all actives have a fitted effect of over 45% in size. An outline of the steps: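 Multiplexed with the reporter read, a CellTiter-Glo step (30 min, room temperature) gauges ATP-based viability of HCT-116 p53RE-bla cells after 16 h compound incubation at 37 C.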
Experiment [11] in a line: p53 small molecule agonists, cell-based qHTS assay (AID 1963582; active means well fitted activation curve with a large enough effect in the signal ratio in the repeat runs, not every such curve was filed as active; the % refers to the signal ratio). Summed up: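 Beta-lactamase reporter cells (p53RE-bla) treated with compounds for 16 h at 37 C; FRET substrate, 2 h, room temperature; fluorescence intensity.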
The target of experiment [12] is 5-hydroxytryptamine receptor 2A (Homo sapiens) (UniProt P28223). The experiment is described as follows: 5-hydroxytryptamine receptor 2A (HTR2A) small molecule antagonists, cell-based qHTS assay (AID 1963586). Further: nearly all actives have a fitted effect of over 45% in size. Further: potency means the concentration at half of the fitted maximal effect. Summed up: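 CHO cells stably expressing human HTR2A were plated for 18 h at 37 C, then loaded with calcium dye for 1 h. Compounds were preincubated 5 min at room temperature before DOI (4 nM solution) was added. Kinetic fluorescence was read for 3 min.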

Experiment [13] has the same target. As to the kind of experiment: 5-hydroxytryptamine receptor 2A (HTR2A) small molecule agonists, cell-based qHTS assay (AID 1963587). Further: nearly all actives have a fitted effect of over 30% in size. Further: potency means the concentration at half of the fitted maximal effect. An outline of the steps:
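Kinetic calcium-flux fluorescence (2 min, 1 sec intervals) after compound addition in agonist mode. HTR2A-CHO cells were cultured 18 h, then dye-loaded 1 h at 37 C.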

Experiment [14] concerns the target Muscarinic acetylcholine receptor M1 (Homo sapiens) (UniProt P11229). As to the kind of experiment: Cholinergic receptor muscarinic 1 (CHRM1) small molecule antagonists, cell-based qHTS assay (AID 1963588). Further: nearly all actives have a fitted effect of over 40% in size. Further: potency means the concentration at half of the fitted maximal effect. Summed up: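 Compounds were tested at 15 concentrations in three independent runs. Dye-loaded CHRM1-CHO cells were exposed 5 min at room temperature before stimulation by acetylcholine added at 50nM. Intracellular calcium was read kinetically on FDSS for 3 min.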

The target is the same in experiment [15]. The experiment is described as follows: Cholinergic receptor muscarinic 1 (CHRM1) small molecule agonists, cell-based qHTS assay (AID 1963589). Further: nearly all actives have a fitted effect of over 35% in size. Summed up:
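qHTS, 15-point titration, 3 independent runs: compounds pin-transferred onto dye-loaded CHRM1-CHO cells (human M1), calcium fluorescence followed every second to detect agonism.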

The nature of experiment [16]: cAMP Responsive Elements (CRE) small molecule agonists, cell-based qHTS assay (AID 1963590). Summed up: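 Quantitative HTS for CRE agonists: HEK 293T CRE-bla cells, overnight plating, 3 h compound incubation at 37 C/5% CO2, then 2 h room-temperature LiveBLAzer B/G FRET substrate loading.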
For experiment [17], the target named is Beta-2 adrenergic receptor (Homo sapiens) (UniProt P07550). As to the kind of experiment: Adrenergic beta2 receptor (ADRB2) small molecule antagonists, cell-based qHTS assay (AID 1963592). Further: nearly all actives have a fitted effect of over 50% in size. Further: potency means the concentration at half of the fitted maximal effect. Summed up: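 Assay format: CHO-ADRB2 cells, 18-20hr seeding at 37C/5% CO2, then compound plus 1nM isoproterenol agonist mix for 0.5hr RT. Homogeneous time-resolved fluorescence cAMP detection after 1hr, expressed as 665/615 nm ratio.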

Experiment [18] has as its target D(2) dopamine receptor (Homo sapiens) (UniProt P14416). The experiment is described as follows: Dopamine D2 receptor (DRD2) small molecule agonists, cell-based qHTS assay (AID 1963594). Further: nearly all actives have a fitted effect of over 35% in size. Summed up:
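cAMP accumulation in DRD2-HEK293 cells measured by HTRF after 1 h detection; compounds added 10 min before NKH477 (200nM […]) forskolin-analogue stimulation, 30 min at room temperature, with Ro20-1724 present at 0.1 mM final.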

Experiment [19] has the same target. The experiment is described as follows: Dopamine D2 receptor (DRD2) small molecule antagonists, cell-based qHTS assay (AID 1963595; active means well fitted inhibition curve with a large enough effect in the signal ratio in the repeat runs, with a control signal flat; the % refers to the signal ratio). Summed up:
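Readout: HTRF cAMP, cAMP-d2 competing with cellular cAMP for anti-cAMP cryptate, read after 1 h. Cells: DRD2-HEK293. Conditions: 0.1 mM Ro20-1724, 12 nM quinpirole, 200 nM NKH477, 30 min RT.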

A short description of experiment [20]: cAMP Responsive Elements (CRE) small molecule antagonists, cell-based qHTS assay (AID 1963591; active means well fitted inhibition curve with a large enough effect in the signal ratio in the repeat runs, not every such curve was filed as active; the % refers to the signal ratio). An outline of the steps: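 Fluorescence intensity from cleaved LiveBLAzer B/G substrate (2 h, room temperature) quantified CRE-bla activity in HEK 293T cells exposed 3 h to compound with 0.25 uM final NKH477.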

Chain of D(2) dopamine receptor (Homo sapiens) (P14416 whole entry, looked up): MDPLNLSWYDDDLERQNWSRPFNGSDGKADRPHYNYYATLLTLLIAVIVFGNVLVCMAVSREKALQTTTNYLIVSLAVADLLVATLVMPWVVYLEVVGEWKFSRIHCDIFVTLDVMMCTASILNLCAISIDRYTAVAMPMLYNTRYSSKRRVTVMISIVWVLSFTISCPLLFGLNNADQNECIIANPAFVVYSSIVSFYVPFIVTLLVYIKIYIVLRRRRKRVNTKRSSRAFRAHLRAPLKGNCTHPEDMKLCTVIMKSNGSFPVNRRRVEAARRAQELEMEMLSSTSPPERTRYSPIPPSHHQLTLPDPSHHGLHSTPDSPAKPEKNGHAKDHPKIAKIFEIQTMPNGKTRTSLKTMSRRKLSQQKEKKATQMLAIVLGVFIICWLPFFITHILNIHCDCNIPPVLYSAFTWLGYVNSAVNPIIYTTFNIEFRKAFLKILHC
Chain of Gonadotropin-releasing hormone receptor (Homo sapiens) (P30968 whole entry, looked up): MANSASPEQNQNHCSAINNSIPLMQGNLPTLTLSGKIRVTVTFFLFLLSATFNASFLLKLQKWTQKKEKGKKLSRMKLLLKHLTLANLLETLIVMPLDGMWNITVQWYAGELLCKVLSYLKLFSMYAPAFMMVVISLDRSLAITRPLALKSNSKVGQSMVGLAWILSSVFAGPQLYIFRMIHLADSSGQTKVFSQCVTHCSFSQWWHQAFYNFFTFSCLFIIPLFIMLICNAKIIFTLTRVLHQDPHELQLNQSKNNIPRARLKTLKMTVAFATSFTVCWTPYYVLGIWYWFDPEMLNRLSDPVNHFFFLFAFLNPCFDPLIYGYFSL
Chain of 5-hydroxytryptamine receptor 2A (Homo sapiens) (P28223 whole entry, looked up): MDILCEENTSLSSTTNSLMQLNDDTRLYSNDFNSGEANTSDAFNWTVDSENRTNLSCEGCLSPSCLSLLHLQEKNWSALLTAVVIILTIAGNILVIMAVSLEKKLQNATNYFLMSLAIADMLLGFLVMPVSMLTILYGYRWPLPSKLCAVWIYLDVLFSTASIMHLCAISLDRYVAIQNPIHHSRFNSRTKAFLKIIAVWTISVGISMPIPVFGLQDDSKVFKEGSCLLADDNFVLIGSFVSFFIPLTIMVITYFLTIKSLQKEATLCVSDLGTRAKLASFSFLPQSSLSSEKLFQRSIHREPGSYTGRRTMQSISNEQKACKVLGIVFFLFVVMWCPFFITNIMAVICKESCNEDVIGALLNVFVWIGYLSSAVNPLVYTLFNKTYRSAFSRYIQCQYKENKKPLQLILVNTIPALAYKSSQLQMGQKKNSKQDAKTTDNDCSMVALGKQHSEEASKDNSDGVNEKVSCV
Chain of Muscarinic acetylcholine receptor M1 (Homo sapiens) (P11229 whole entry, looked up): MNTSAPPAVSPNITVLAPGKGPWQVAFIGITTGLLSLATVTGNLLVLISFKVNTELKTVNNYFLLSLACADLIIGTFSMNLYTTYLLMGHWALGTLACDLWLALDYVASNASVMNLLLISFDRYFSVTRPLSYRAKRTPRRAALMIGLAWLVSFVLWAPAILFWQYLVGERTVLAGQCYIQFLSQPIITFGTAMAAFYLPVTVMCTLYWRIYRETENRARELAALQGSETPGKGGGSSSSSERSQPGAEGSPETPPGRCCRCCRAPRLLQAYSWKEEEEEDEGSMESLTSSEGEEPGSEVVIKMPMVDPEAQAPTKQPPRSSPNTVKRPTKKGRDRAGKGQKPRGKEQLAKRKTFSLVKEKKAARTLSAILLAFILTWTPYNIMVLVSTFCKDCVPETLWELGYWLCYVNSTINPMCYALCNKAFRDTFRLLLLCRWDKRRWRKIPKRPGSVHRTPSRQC
Chain of KiSS-1 receptor (Homo sapiens) (Q969F8 whole entry, looked up): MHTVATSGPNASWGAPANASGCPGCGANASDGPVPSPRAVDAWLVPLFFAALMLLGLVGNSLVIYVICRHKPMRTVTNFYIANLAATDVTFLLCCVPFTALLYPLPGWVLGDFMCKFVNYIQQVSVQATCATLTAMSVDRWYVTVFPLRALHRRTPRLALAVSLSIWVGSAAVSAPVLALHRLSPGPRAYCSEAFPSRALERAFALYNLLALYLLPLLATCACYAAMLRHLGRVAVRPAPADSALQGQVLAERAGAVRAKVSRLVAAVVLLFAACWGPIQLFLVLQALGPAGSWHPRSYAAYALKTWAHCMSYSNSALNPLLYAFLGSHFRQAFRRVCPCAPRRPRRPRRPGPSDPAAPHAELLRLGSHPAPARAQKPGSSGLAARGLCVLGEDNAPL
Chain of Beta-2 adrenergic receptor (Homo sapiens) (P07550 whole entry, looked up): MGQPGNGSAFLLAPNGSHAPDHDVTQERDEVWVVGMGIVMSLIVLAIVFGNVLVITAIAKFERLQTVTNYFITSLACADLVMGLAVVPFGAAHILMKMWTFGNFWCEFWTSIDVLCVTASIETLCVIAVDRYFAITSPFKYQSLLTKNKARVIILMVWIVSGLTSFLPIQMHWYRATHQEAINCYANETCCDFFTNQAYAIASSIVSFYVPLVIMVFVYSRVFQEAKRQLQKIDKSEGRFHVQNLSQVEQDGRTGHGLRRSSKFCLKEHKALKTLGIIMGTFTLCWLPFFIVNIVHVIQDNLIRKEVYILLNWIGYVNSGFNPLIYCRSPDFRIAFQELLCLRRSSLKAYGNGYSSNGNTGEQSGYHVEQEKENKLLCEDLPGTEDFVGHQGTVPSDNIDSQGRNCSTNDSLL

On to `O=[N+]([O-])c1cc(Cl)c(Cl)c(Cl)c1`, for which the Potency entry in experiment [1], in [2], in [3], in experiment [4], in experiment [5] and in experiment [6] was “inactive” throughout. For the same molecule, the Potency result in experiment [7], in [8], in experiment [9], in experiment [10], in experiment [11] and in experiment [12] was “inactive” each time. The Potency result in experiment [13], in experiment [14], in experiment [15], in experiment [16], in experiment [17] and in experiment [18] was “inactive” in each case. In experiment [19], the Potency entry is “inactive”.
`Cc1cc(-c2ccc(N)c(C)c2)ccc1N`: the Potency result in experiment [1], in [2], in experiment [3], in [4], in [5] and in experiment [6] was “inactive” in each case. For the same molecule, the Potency result in experiment [7], in experiment [9], in experiment [10], in experiment [11], in experiment [12] and in experiment [13] was “inactive” each time. In addition, the Potency result in experiment [14], in experiment [15], in experiment [16], in experiment [20], in experiment [18] and in experiment [19] was “inactive” throughout. Further, the Potency entry in experiment [8] was “inactive and 4.07 µM (active)”.
Consider `CC(=O)CC(c1ccc(Cl)cc1)c1c(O)c2ccccc2oc1=O` (stereo unspecified), for which the Potency result in experiment [1], in experiment [2], in [3], in [4], in experiment [5] and in [6] was “inactive” in each case. For the same molecule, the Potency result in [7], in [8], in experiment [9], in [10], in experiment [11] and in [12] was “inactive” throughout. For the same molecule, the Potency result in experiment [13], in experiment [14], in [15], in [16], in experiment [17] and in experiment [18] was “inactive” each time. Further, the Potency result in experiment [19] was “inactive”.
Turning to `O=P(O)(O)CN(CP(=O)(O)O)CP(=O)(O)O`, the Potency result in [1], in experiment [2], in [3], in experiment [4], in experiment [5] and in [6] was “inactive” in each case. Further, the Potency result in [7], in experiment [8], in experiment [9], in experiment [10], in experiment [11] and in experiment [12] was “inactive” in each case. The Potency entry in [13], in experiment [14], in experiment [15], in [20], in experiment [17] and in experiment [18] was “inactive” throughout. Besides, the Potency entry in experiment [19] was “inactive”.
Regarding `OCCSCSCCO`, the Potency entry in experiment [1], in [2], in experiment [3], in experiment [4], in [5] and in experiment [6] was “inactive” in each case. Also, the Potency entry in experiment [7], in experiment [8], in [9], in experiment [10], in [11] and in experiment [12] was “inactive” each time. Also, the Potency entry in experiment [13], in [14], in [16], in experiment [20], in experiment [17] and in [18] was “inactive” throughout. Moreover, the Potency result in experiment [19] was “inactive”.
Take `CCOC(=O)C(O)(c1ccc(Cl)cc1)c1ccc(Cl)cc1`: the Potency is 61.8 µM (active) in experiment [1]; 33.8 µM (active) and inactive in experiment [12]; 6.99 µM (active) and inactive in [13]; 8.48 µM (active) in experiment [14]; 69.3 µM (active) and inactive in experiment [17]. For the same molecule, the Potency entry in experiment [2], in experiment [3], in experiment [4], in experiment [5], in experiment [6] and in experiment [7] was “inactive” each time. The Potency result in [8], in [9], in experiment [10], in experiment [11], in experiment [15] and in [18] was “inactive” in each case. Further, the Potency entry in experiment [19] was “inactive”.
Regarding `CC(C)(N)Cc1ccccc1Cl`, the Potency entry in [1], in experiment [2], in [3], in experiment [4], in experiment [5] and in [6] was “inactive” in each case. The Potency entry in experiment [7], in [8], in experiment [9], in experiment [10], in experiment [11] and in experiment [12] was “inactive” each time. Further, the Potency result in experiment [13], in experiment [14], in [16], in [20], in experiment [17] and in [19] was “inactive” throughout.
